High-throughput results deposited in PubChem by National Center for Advancing Translational Sciences (NCATS).
Compounds with a hit are over-represented: about 12% of the library has one in this group of screens.
Pf growth 48h: inhibits P. falciparum growth in the first generation, 48 h; P. falciparum luciferase growth in erythrocytes, 48 h; Potency, µM (titrated, usually from 28.7 µM), for inactives: at the top dose activity change, negative = inhibition, usual class: inhibitors; 5.9% of 310,000 active; AID 504832; further: on the % scale 0 is the no-effect control and ±100 the full control effect
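Compounds are pin-transferred into medium, infected erythrocytes (2% hematocrit, 0.1% parasitemia final) are added, and plates sit one parasite generation at 37 C in 5% CO2. Detection reagent is then added and luminescence measured.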
Pf growth 96h: inhibits malaria parasite growth, 96 h. P. falciparum luciferase reporter growth, 96 h. Potency, µM (titrated, usually from 28.7 µM), inactives show at the top dose activity change, negative = inhibition, most hits filed as inhibitors. 6.9% of 320,000 active; further: on the % scale 0 is the no-effect control and ±100 the full control effect
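P. falciparum expressing integrated firefly luciferase grown in erythrocytes (2% hematocrit, 0.05% parasitemia final) with compounds for 96 hours at 37 C, 5% CO2. Growth inhibition read as loss of luminescence after adding luciferase detection reagent.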
Sm TGR inh: blocks Schistosoma mansoni thioredoxin glutathione reductase | Q962Y6 | 3% of 360,000 active | AID 485364 | purified TGR, DTNB reduction, TNB absorbance 405 nm | Potency, µM (titrated, usually from 114 µM), for inactives: top-dose activity change, negative = inhibition, actives largely listed as inhibitors; further: on the % scale 0 is the no-effect control and ±100 the full control effect; nearly all actives have a fitted effect of over 60% in size
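First, TGR (20 nM dispensed) and NADPH were mixed with compound. Second, a 15 min room-temperature incubation followed. Third, further NADPH and then DTNB were added to start the reaction. Finally, TNB absorbance was monitored kinetically.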
SARS PLP yeast: blocks SARS-CoV papain-like protease in a yeast assay | Potency, µM (highest dose often 32.9 µM), for the others: top-dose activity, positive = growth rescue, actives largely listed as activators | 0.19% of 330,000 active | S. cerevisiae expressing SARS-CoV PLpro, growth rescue | AID 485353; calls by dose curve; further: 0% is about no effect; nearly all actives have a fitted effect of over 55% in size
AmpC inh detg: blocks E. coli AmpC beta-lactamase in detergent assay | P00811 | AmpC hydrolysis of nitrocefin, absorbance 480 nm, 0.01% Triton | Potency, µM (series often up to 114 µM), for the others: at the top dose activity change, negative = inhibition, actives largely listed as inhibitors | 0.041% of 370,000 active;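 further: 0% = no-compound wells and -100% = no-enzyme wells; nearly all actives have a fitted effect of over 25% in size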
Target sequence (P00811 whole entry, looked up): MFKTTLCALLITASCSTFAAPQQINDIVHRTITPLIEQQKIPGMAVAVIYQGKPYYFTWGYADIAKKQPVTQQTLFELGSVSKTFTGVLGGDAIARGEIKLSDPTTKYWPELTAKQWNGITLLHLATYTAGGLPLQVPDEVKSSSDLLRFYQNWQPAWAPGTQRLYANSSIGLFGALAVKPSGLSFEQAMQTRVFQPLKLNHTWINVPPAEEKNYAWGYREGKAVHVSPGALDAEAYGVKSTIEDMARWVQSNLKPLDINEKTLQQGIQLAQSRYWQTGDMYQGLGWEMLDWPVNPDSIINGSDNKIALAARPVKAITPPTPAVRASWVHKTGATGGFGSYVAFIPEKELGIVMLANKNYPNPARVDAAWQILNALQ
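AmpC (5.3 nM in the dispensed reagent) in 20 mM phosphate pH 7.0 with 0.01% (detergent screen) or 0.0001% Triton X-100 was preincubated with compounds for 15 min at room temperature. Nitrocefin was then added from an 800 uM solution, and hydrolysis was followed at 480 nm.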
AmpC inh no detg: blocks E. coli AmpC beta-lactamase in detergent-free assay; AID 485341; 0.52% of 330,000 active; Potency, µM (series often up to 57.1 µM), inactives show top-dose activity change, negative = inhibition, usual class: inhibitors; AmpC nitrocefin hydrolysis, absorbance 480 nm, 0.0001% Triton; P00811;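 further: plate controls were no compound for no effect and no enzyme for full effect; nearly all actives have a fitted effect of over 20% in size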
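AmpC (5.3 nM in the dispensed reagent) in 20 mM phosphate pH 7.0 with 0.01% (detergent screen) or 0.0001% Triton X-100 was preincubated with compounds for 15 min at room temperature. Nitrocefin was then added from an 800 uM solution, and hydrolysis was followed at 480 nm.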
An asterisk follows results filed as active; ? = inconclusive; . = no result given; [ ] = remark or other dose. Unless noted, the call rests on the fitted dose curve; in most records, active means well fitted curve in the direction sought with a large enough effect; inconclusive means small, poorly fitted or top-dose-only effect, or another doubt; inactive means no such curve, though single readings can be large; an effect the other way counts as inactive or inconclusive. Potency means the concentration at half of the fitted maximal effect.

SMILES	Pf growth 48h	Pf growth 96h	Sm TGR inh	SARS PLP yeast	AmpC inh detg	AmpC inh no detg
COc1ccc(CCN2CN(S(=O)(=O)c3ccccc3)c3nc4ccccc4nc32)cc1	12µM*	10µM*	-1%	-3%	2%	-27%
CC(=O)C1=C(C)NC(SCC(=O)c2ccc(Cl)c(Cl)c2)=C(C#N)C1c1ccco1 (stereo not drawn)	1.2µM*	-112%	?	9%	-10%	6%
CCC(=Nc1ccccc1O)C1=C(O)CC(c2ccccc2)CC1=O (stereo not drawn)	?	?	-33%	-4%	0%	-47%
COc1ccc(C2C(C(=O)NC(C)C)c3ccccc3C(=O)N2C)cc1OC (stereo not drawn)	-1%	1µM*	0%	0%	1%	-1%
COc1ccc(Cl)cc1S(=O)(=O)N1CCCC(C(=O)NCCc2ccccc2)C1 (stereo not drawn)	38%	10µM*	-2%	-2%	2%	-2%
CN(C)CCCN1c2ccccc2Sc2ccccc21	?	?	-2%	-15%	-4%	30%
COc1ccc(NCc2nnc(SCC(=O)Nc3ccccc3)n2C)cc1	-11%	?	-1%	-2%	-9%	-7%
CN=C1C=CC(=C(c2ccc(N(C)C)cc2)c2ccc(N(C)C)cc2)C=C1	0.21µM*	1.1µM*	.	.	.	.
COc1ccc(-c2c(C)oc3c(CN4CCCCC4C)c(O)ccc3c2=O)cc1OC (stereo not drawn)	?	12µM*	5%	8%	?	-34%
O=C1NC(=S)N(c2ccc(F)cc2)C(=O)/C1=C/c1ccccc1O	.	35%	?	-1%	-14%	-23%
CN1/C(=C/C2CC(=O)NC2=O)C(C)(C)c2ccccc21 (stereo not drawn)	.	14%	45µM*	2%	2%	-7%
Cc1ccc(-c2cc(C(F)F)n3ncc(C(=O)Nc4c(C)nn(Cc5ccccc5Cl)c4C)c3n2)cc1	?	?	-17%	1%	-10%	-11%
CCOc1ccc(C(C)=O)cc1N1C(=O)C2C3C=CC(C3)C2C1=O (stereo not drawn)	.	40%	?	-5%	?	-7%
Cc1c(C(=O)N2CCOCC2)c(S(=O)(=O)Nc2ccc(C(C)C)cc2)c(C)n1C	-17%	10µM*	-15%	13%	-16%	86%
CCc1ccccc1Nc1nn2c(=O)c3ccc(C(=O)NCCCOC(C)C)cc3nc2s1	13µM*	?	4%	0%	-12%	-39%
COc1cc(C2C(C#N)=C(N)N(Nc3ccccc3)C3=C2C(=O)CC(C)(C)C3)ccc1OCc1ccccc1 (stereo not drawn)	4.1µM*	2.9µM*	4%	-6%	-8%	-9%
CCN(CC)S(=O)(=O)c1ccc2c(c1)N(CC(=O)Nc1ccc(OC)cc1)C(=O)CS2	.	.	-21%	.	0%	.
O=C(CSc1ncn[nH]1)CSc1ncn[nH]1	?	6%	40µM*	1%	0%	-18%
CCOC(=O)Nc1ccc2c(c1)N(C(=O)CCN(CC)CC)c1ccccc1S2=O (stereo not drawn)	11%	82%	4.5µM*	-1%	-7%	-12%
CSc1cccc(NC(=O)Cn2c3ncccc3c(=O)n2-c2ccc(C)cc2)c1	.	.	-2%	.	6%	.
CCOc1ccccc1NC(=O)Nc1ccncc1	3.3µM*	15%	20%	0%	-3%	-18%
CCOc1ccc(NC(=O)Nc2cc(OCC(F)(F)F)cc(OCC(F)(F)F)c2)cc1	0.83µM*	1.9µM*	3%	20%	-2%	-20%
O=C1[C@@H]2C[C@@H]3C[C@H]1C[C@@](O)(C3)C2	-3%	-2%	.	.	.	.
CCOc1ccccc1NC(=O)c1c(NCc2sccc2C)sc2c1CCC(C)C2 (stereo not drawn)	.	.	-2%	.	-10%	.
COC(=O)C1(CO)NC(c2ccc(C)cc2)C2C(=O)N(c3ccccc3)C(=O)C21 (stereo not drawn)	-4%	-15%	-15%	-1%	2%	0%
CCOC(=O)N1CCN(C(=O)CN2C(=O)CC(C)(C)S(=O)(=O)c3ccccc32)CC1	.	3.3µM*	6%	?	-14%	-13%
